# Source: PubChem (National Center for Advancing Translational Sciences (NCATS))
# IMPase cell inh: qHTS Assay for Identifying the Cell-Membrane Permeable IMPase Inhibitors | AID 901, 2007 | inhibition (IP1 accumulation), % at 46.1 µM | 120,000 tested, under 10 active | CHO-M1 cells, IP1 accumulation, HTRF TR-FRET ratio | Inositol monophosphatase 1 (Rattus norvegicus), P97697; active means well fitted curve in the direction sought with a large enough effect in the signal ratio, not every such curve was filed as active; inconclusive means small, poorly fitted or top-dose-only effect, or a change in a side signal; inactive means no such curve, though single readings can be large or run the other way; the % refers to the signal ratio;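 further: cells stimulated with carbachol in lithium chloride buffer; plate controls were DMSO basal wells for no effect and reference inhibitor wells for full effect; higher means more IMPase inhibition seen as more IP1 and lower FRET ratio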
# Target sequence (P97697 whole entry, looked up): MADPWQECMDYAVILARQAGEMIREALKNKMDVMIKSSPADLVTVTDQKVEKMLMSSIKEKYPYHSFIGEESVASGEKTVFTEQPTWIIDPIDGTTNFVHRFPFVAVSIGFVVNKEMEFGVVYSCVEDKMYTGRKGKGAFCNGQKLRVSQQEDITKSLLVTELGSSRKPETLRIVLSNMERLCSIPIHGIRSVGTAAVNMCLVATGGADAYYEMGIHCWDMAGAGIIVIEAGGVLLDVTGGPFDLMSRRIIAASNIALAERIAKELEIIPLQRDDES
#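 CHO-M1, 2000 cells/well, cultured 16–30 h; cpd up to 46 uM; carbachol (50 uM solution, stimulation buffer w/ 50 mM LiCl, pH 7.4), 30 min 37C; IP-One TR-FRET, 10 min RT; Ex 320/Em 665, 620; Hill-fit AC50.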
# PNC inhibitor: High Content Assay for Compounds that inhibit the Assembly of the Perinucleolar Compartment. PC3M PTB-GFP, PNC prevalence imaging, 16 h; hits give low values. activity change (PNC), negative = inhibition, % at 10 µM. 3.1% of 140,000 active. AID 2417, 2010;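 active means readout at or below -70, meaning at least 70% loss of cells showing the perinucleolar compartment, a nuclear body marking cancer cells; inconclusive means readout between -30 and a set limit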;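 further: plate controls were DMSO wells for no effect and camptothecin positive control wells for full effect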
#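 Read-out is percentage of cells bearing a perinucleolar compartment, from automated 20x imaging of fixed, Hoechst-stained PC3M PTB-GFP cells. Cells were seeded 4 h, then exposed 16 h to compound (23 nl of library stock) in duplicate plates.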
# 12-hLO inh: qHTS Assay for Inhibitors of 12-hLO (12-human lipoxygenase). purified 12-hLO, xylenol orange hydroperoxide absorbance. Potency, µM (doses to about 57.1 µM), inactives show top-dose activity change, negative = inhibition, hits mostly inhibitors. 0.12% of 150,000 active; further: potency means the concentration at half of the fitted maximal effect; nearly all actives have a fitted effect of over 55% in size
#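 Purified human 12hLO (150 nM final) was preincubated with compounds for 15 min at room temperature in 25 mM Hepes pH 7.0, 0.01% Triton X-100, then reacted with 40 uM arachidonic acid for 30 min. Hydroperoxide was detected with ferrous iron/xylenol orange.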
# HPGD block: qHTS Assay for Inhibitors of HPGD (15-Hydroxyprostaglandin Dehydrogenase); AID 894, 2007; Potency, µM, without a hit: at the top dose activity change, negative = inhibition, actives largely listed as inhibitors; purified HPGD, NADH fluorescence kinetic, PGE2 substrate; 4.3% of 150,000 active; active means well fitted inhibition curve with a large enough effect, not every such curve was filed as active; inconclusive means small, poorly fitted or top-dose-only effect, or another doubt; inactive means no such curve, though single readings can be large or run the other way; further: potency means the concentration at half of the fitted maximal effect
# Target sequence (P15428 whole entry, looked up): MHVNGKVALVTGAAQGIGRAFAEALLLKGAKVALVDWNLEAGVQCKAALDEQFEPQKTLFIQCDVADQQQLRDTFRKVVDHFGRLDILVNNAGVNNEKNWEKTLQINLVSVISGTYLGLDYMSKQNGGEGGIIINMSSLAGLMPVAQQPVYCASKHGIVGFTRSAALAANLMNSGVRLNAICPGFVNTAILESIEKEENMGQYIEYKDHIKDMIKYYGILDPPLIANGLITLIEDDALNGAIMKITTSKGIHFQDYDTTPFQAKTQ
#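 20 nM HPGD preincubated 15 min at room temperature with compound in 50 mM Tris-HCl pH 8, 0.01% Tween 20. Started with 1 mM NAD+ and 30 uM prostaglandin E2; NADH fluorescence (360/450 nm) read 5 times over 30-s intervals, last minus first.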
# IMPase Li cell: qHTS Assay for Identifying the Cell-Membrane Permeable IMPase Inhibitors: Potentiation with Lithium; CHO-M1 cells, IP1 TR-FRET (IP-One), carbachol + lithium; Potency, µM (top dose mostly 59.4 µM), for inactives: at the highest dose activity, negative = IMPase inhibition, hits mostly inhibitors; 0.35% of 210,000 active;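 further: IP1 builds up when IMPase is blocked and the TR-FRET signal falls; potency means the concentration at half of the fitted maximal effect; plate controls were basal vehicle for no effect and high inhibitor control for full effect; nearly all actives have a fitted effect of over 50% in size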
#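 Readout is a homogeneous TR-FRET IP1 immunoassay (Ex 320, Em 665 and 620), where raised cytosolic IP1 lowers signal. Cells were CHO-M1 treated 30 min at 37C with test compounds plus a little lithium; AC50 values came from Hill-equation fitting.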
# ALOX15B inhib: qHTS Assay for Inhibitors of 15-hLO-2 (15-human lipoxygenase 2) | 0.56% of 110,000 active | Polyunsaturated fatty acid lipoxygenase ALOX15B (Homo sapiens), O15296 | Potency, µM (doses to about 57.1 µM), inactives show top-dose activity change, negative = inhibition, hits mostly inhibitors | purified 15hLO-2, xylenol orange hydroperoxide absorbance; further: potency means the concentration at half of the fitted maximal effect; nearly all actives have a fitted effect of over 60% in size
#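 Screening format was qHTS against 50 nM purified 15hLO-2 in Hepes pH 7.5 with detergent. Activity follows hydroperoxide formation from 45 uM arachidonic acid, measured as 573:405 nm absorbance ratio of the ferric-xylenol orange complex.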
# * marks the source's active call; other numbers are inactive results; ? = inconclusive; · = not tested or not shown; ! = not confirmed by another sample; [ ] = another dose, or the depositor's remark. In the library only some 5.3% were active in any assay of this set; here they are far more common. Unless noted, the call rests on the fitted dose curve; in most records, active means well fitted curve in the direction sought with a large enough effect; inconclusive means small, poorly fitted or top-dose-only effect, or another doubt; inactive means no such curve, though single readings can be large; an effect the other way counts as inactive or inconclusive. Unless noted, on the % scale 0 is the no-effect control and ±100 the full control effect.
SMILES,IMPase cell inh,PNC inhibitor,12-hLO inh,HPGD block,IMPase Li cell,ALOX15B inhib
CC(Oc1cc(-c2ccccc2)cc2ccccc12)C(=O)N1CCOCC1 (configuration not stated),-5,-28,-2%,-23%,27%[38.3 µM],-8%
COc1cc(/C=N/NC(N)=O)c(Br)cc1OCC(=O)Nc1ccccc1C,0,-4,-1%,-16%,-5%[38.3 µM],-12%
CCOC(=O)CSc1nnc(CSc2nc3ccccc3s2)n1C,-1,-97*,7%,-24%,-2%[38.3 µM],-4%
COc1cc(C(=O)NC2CCN(Cc3nnnn3Cc3cccs3)CC2)cc(OC)c1OC,8,-16,5%,-7%,46%[38.3 µM],2%
COc1cc(NC(=O)c2cccc(C)c2)c(Cl)cc1[N+](=O)[O-],·,10,0%,-15%,-1%,·
CCN(CC)c1ccc(NC(=O)c2ccccc2Br)cc1S(=O)(=O)Nc1ccccc1OC,·,-13,3%,2.2µM*,9%,·
CCOc1ccc(C(=O)N2CCC(C(=O)c3ccc4c(c3)OCCO4)CC2)cc1,?,25,-10%,-9%,13%[38.3 µM],3%
Cc1cc(C(F)F)n2nc(C(=O)Nc3sc4c(c3C#N)CCC4)nc2n1,·,36,-1%,-23%,6%,·
CC(C)(C)c1ccc(CN2N=Nc3ccccc3S2(=O)=O)cc1,2,3,-11%,?,25%[38.3 µM],?
O=c1[nH]c(=O)n(Cc2ccco2)c2c1C(C(F)(F)F)(C(F)(F)F)N=C(Cc1ccccc1)N2,-13,2,-1%,?,-2%[38.3 µM],-8%
CN1C2CCC1CC(OC(=O)c1c[nH]c3ccccc13)C2 (configuration not stated),10,-89*,4%,-10%,19%,8%
Cc1cccc(-c2nnc3n2N=C(c2ccccc2Br)CS3)c1,2,-1,-17%,2.5µM*,43%[38.3 µM],-17%
COc1cccc(-n2c(SCC(=O)OC(C)C)nnc2-c2cccnc2)c1,3,?,2%,22µM*,-5%[38.3 µM],3%[2.29 µM]
O=c1[nH]c2cc([N+](=O)[O-])c([N+](=O)[O-])cc2[nH]c1=O,-8,·,-7%,32µM*!,-11%,0%
CCOC(=O)c1c(NC(=O)C2C3C=CC(C3)C2C(=O)O)sc2c1CC(C)CC2 (configuration not stated),·,·,·,·,-14%,·
O=C(CSc1nc(-c2ccccc2)cc(C(F)(F)F)n1)N1CCOCC1,18,?,-10%,-10%,8%[38.3 µM],-3%
CC(=O)c1cc(CC=C(C)C)c(O)c(CC=C(C)C)c1O,8,-7,-5%,-18%,2%[38.3 µM],7%
O=c1c2c([N+](=O)[O-])cc([N+](=O)[O-])cc2sn1-c1ccc(Br)cc1,-1,-7,3.2µM*,2.2µM*,4%,·
Cc1c(C(=O)N/N=C/c2ccc(Cl)cc2)[nH]c2ccc(Cl)cc12,1,-112*,1%,-10%,3%,·
CC(C)Oc1cccc(C(=O)NC(=S)Nc2ccccc2)c1,·,-101*,?,-20%,-2%,·
COc1ccc(CN(C)C2c3ccccc3-c3ccccc32)cc1,0,-91*,-1%,·,·,·
FC(F)(F)c1cnc(Oc2ccccc2-c2nnco2)c(Cl)c1,-5,-15,-1%,-28%,29%[38.3 µM],-3%
CC(C)OCC1CC(CC(=O)Nc2ccc([N+](=O)[O-])cc2)C(=O)O1 (configuration not stated),·,·,·,·,-9%,·
CCOC(=O)c1ccc(NS(=O)(=O)CC)cc1,14,5,6%,14µM*,-1%[38.3 µM],-6%
Cc1cc(-c2ccco2)n2c(nc3ccccc32)c1C#N,0,61,2%,-16%,-2%[38.3 µM],-12%
SMILES,IMPase cell inh,PNC inhibitor,12-hLO inh,HPGD block,IMPase Li cell,ALOX15B inhib
CCCOc1ccccc1C1CC(=O)Nc2cc3c(cc21)OCCO3 (configuration not stated),?,-116*,-5%,-12%,11%,·
COc1cc(/C=C2/C(=O)NN(c3ccc(Cl)cc3)C2=O)ccc1OC(=O)c1ccco1,·,19,?,7.9µM*,0%,·
NS(=O)(=O)c1ccc(NC(=O)CN2CCCCC2)cc1,-1,-83*,-3%,-11%,-17%[38.3 µM],-5%
CCOc1ccc(NC(=O)CSc2nccn2C)cc1,-3,-100*,4%,-9%,2%,·
Cc1c(Br)c([N+](=O)[O-])nn1C(C)C(=O)Nc1ccc2c(c1)OCO2 (configuration not stated),-21,10,3%,-6%,-6%[38.3 µM],-2%
COc1ccc(OC)c(NS(=O)(=O)c2ccc(N3CCCC3=O)cc2)c1,7,-83*,-6%,-13%,3%[38.3 µM],-6%
Cc1ccc(OCC(=O)N2CCc3ccccc3C2)c([N+](=O)[O-])n1,·,·,·,·,4%,·
O=C(CO/N=C/c1ccc(OC(F)F)cc1)NC1CCCCCC1,·,·,·,·,7%,·
COc1ccc(CN2C(=O)NC3(CCOc4ccccc43)C2=O)cc1F (configuration not stated),6,-80*,-4%,-4%,-2%,·
O=C(O)[C@H](C1NCCS1)N1Cc2ccccc2C1 (some centres not stated),·,·,·,-2%,-7%,·
CNC(=S)N1N=C(c2ccc(Br)cc2)CC1c1ccc(OC)cc1 (configuration not stated),·,-121*,?,35µM*,-1%,·
Cc1ccc(Nc2nc(N)nc(CSc3nnc(-c4ccncc4)o3)n2)cc1,3,25,0%,5%,18%[38.3 µM],2%
O=C(c1csc2ccccc12)n1cccn1,1,-87*,-2%,-10%,-12%,-5%
C/C(Cl)=C\Cn1c(Nc2ccc(C)cc2)nc2c1c(=O)n(C)c(=O)n2C,2,-95*,-4%,-7%,36%[38.3 µM],-17%
Cc1ccc(N=Nc2c(=O)[nH]n3c(=O)cc(C)[nH]c23)cc1,30,?,-30%,20µM*,47%[38.3 µM],-28%
O=C(O)c1ccc(N2C(=O)c3cccc(Oc4ccc(Cl)cc4)c3C2=O)cc1,·,-3,-1%,1.4µM*,-8%,·
